Test results taken from article PMC12136788.
The full ranking holds about 5,800 sequences; the median of “enrichment r” is about 0.68, and the highest 2% start at about 11. The sample as a whole holds a higher share of the highest values than the screen did.

T1: UNK ZnF1-6 (called full-length) (human, UniProt Q9C0B0 30-357)
T1 sequence: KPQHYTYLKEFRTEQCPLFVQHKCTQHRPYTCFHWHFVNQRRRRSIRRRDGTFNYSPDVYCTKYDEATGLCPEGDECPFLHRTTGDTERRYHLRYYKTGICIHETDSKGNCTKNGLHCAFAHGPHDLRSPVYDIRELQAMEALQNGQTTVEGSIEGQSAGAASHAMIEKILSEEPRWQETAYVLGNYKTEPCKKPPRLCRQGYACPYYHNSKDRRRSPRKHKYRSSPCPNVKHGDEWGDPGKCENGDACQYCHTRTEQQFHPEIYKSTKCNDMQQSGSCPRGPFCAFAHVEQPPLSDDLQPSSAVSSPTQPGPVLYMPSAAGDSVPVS

B1: ENSG00000198589:be:win_8001|CDS|ENSG00000198589|bound_else_gene|NA|bound_elsewhere_windowed (ssRNA)
RNA: GGGAGUUCUACAGUCCGACGAUCUGGAGAUAACCCAGGCAGUGAGACUGCUGCUCCUCGGGCCAUUUUGACCGGCCAUGACUAUGAGGUCACAUGUGCUGCGGUGUGUGCGGAGCUAGGCCUGGUGUUGAGUGGUUCACAAGACAACAGAGGAUUGAGCAUCA
B2: chr2:231108229:231108516:-|three_prime_utr|ENSG00000135914|control|control|control (ssRNA)
RNA: GGGAGUUCUACAGUCCGACGAUCAAGAAUAUCUAAUUUUCCUAAUUUGGACAAGAUUAUUCCAUGAGGAAAAUAAUUUUAUAUAGCUACAAAUGAAAACAAUCCAGCACUCUGGUUAAAUUUUAAGGUAUUCGAAUGAAAUAACAACAGAGGAUUGAGCAUCA
B3: chr5:113594843:113594944:+|3pUTR|ENSG00000047188|msi1|FALSE|bound_elsewhere (ssRNA)
RNA: GGGAGUUCUACAGUCCGACGAUCCAACAUAAAAUCUUGAGAACCUUCUACUUUCUCUGGGAAAGCAUUAUAUAGUGGUGCAUUAGUUUAGAAAGUCAGCUAUGAUUUUGCCUAUAGUUCUAGUUAUUAGCUUUGGGGUUUUCUCAACAGAGGAUUGAGCAUCA
B4: chr3:49657245:49657349:+|CDS|ENSG00000164061|unk|total|mutant (ssRNA)
RNA: GGGAGUUCUACAGUCCGACGAUCCAGCCGCCGUGGCAUCAAGAAGCGGCACUCCAUGCCACGCCUGCGGGAUGCCUGUGAGCCCGAGUCUGGGACUGAGCCCUGUGUGGUCAGGAGGAUUGCCGACAGCAGCGUGCAGACAGACAACAGAGGAUUGAGCAUCA
B5: chr1:193014253:193014354:-|3pUTR|ENSG00000116750|unk|total|mutant (ssRNA)
RNA: GGGAGUUCUACAGUCCGACGAUCUUAACCGGUAUAAGGAUUUUUCUUAUUAAUCUAAUAAAAUUCCUUAACCGGAAUUUCCACCGCUUAAGAGUGGUUUAUUUUAUCUGCAUCUUCUUUGGUGAUUGCAAAUCCCUUGUGAUACAACAGAGGAUUGAGCAUCA
B6: chr1:45660322:45660423:-|5pUTR|ENSG00000159592|unk|FALSE|unique (ssRNA)
RNA: GGGAGUUCUACAGUCCGACGAUCUCCCCUUCCCCCCUUCCCCUUUUCCCCUUUCCCCUUUUGGAAACGUGUCAGGAACCAAAUAGUUUAAGAUGAGCAGUUGAGGGGACUGAGAGAGUGAUCGACACAGAACCUGGCUUCUUCCAACAGAGGAUUGAGCAUCA
B7: ENSG00000070961:be:win_3901|3pUTR|ENSG00000070961|bound_else_gene|NA|bound_elsewhere_windowed (ssRNA)
RNA: GGGAGUUCUACAGUCCGACGAUCAAGUGACCUGUGGAUCAUCAGUAGUACCCAAGCAUGGUCCUGAACAGUGUAUUAGCAGAGCUUUAGUUUAUCUCAGUCCUGGAUGGGAGAGAGAGGGAGGAGUAAAACUGGGCAAGACAACAACAGAGGAUUGAGCAUCA
B8: chr11:95167508:95167609:-|3pUTR|ENSG00000149212|unk|FALSE|unique (ssRNA)
RNA: GGGAGUUCUACAGUCCGACGAUCAAUAAUGGAGACUGAAUGAGGCGGUUUGUAUUAAAUUAUAUGCCAUGAAGUGUUCAUUUUAGCUUUAACCUAAUUAUGACUGUACCACCAUGAAGUACAGAAUGAAAAAUUAUAUAUAUGCAACAGAGGAUUGAGCAUCA
B9: chr8:30843048:30843149:-|CDS|ENSG00000133863|unk|FALSE|unique (ssRNA)
RNA: GGGAGUUCUACAGUCCGACGAUCGGAUACUAUAAUUGCUUCCAGAAAGUCAGAUCAUCCAAUAAACGAAGCAACAAUUAGCAUAGAAAAUUCUAAAUUUAACAGUAAUUUGCUUGCACACCCAGAUAUUUGUUGUAUUAGUGACAACAGAGGAUUGAGCAUCA
B10: ENSG00000136451:be:win_3801|3pUTR|ENSG00000136451|bound_else_gene|NA|bound_elsewhere_windowed (ssRNA)
RNA: GGGAGUUCUACAGUCCGACGAUCACCCCUAAGCUAGAAUGUGGUUGUCAGAACCCUGAAAGUAUUAGUUCUAAAAAAAAAAAGAUAUAUACUAGAAGUAAUUGUUUUAUCAAUUCAUUGUAUAAUAAACAGGAGUGAGACUUCCAACAGAGGAUUGAGCAUCA
B11: chr8:80500255:80500365:+|CDS|ENSG00000205189|unk|FALSE|unique (ssRNA)
RNA: GGGAGUUCUACAGUCCGACGAUCGAAAAACCAAACUACAAAAAGAUUUAUUUAUAAUAUUCCACCUAAUAAUGAAACGAAUUUAGAAGAUUGCUCAGUAAUGCAGCCACCUGUUGCCUAUCCAGAAGAAAAUACACUACUCAUCAACAGAGGAUUGAGCAUCA
B12: chr2:42328916:42329027:+|CDS|ENSG00000143924|unk|total|mutant (ssRNA)
RNA: GGGAGUUCUACAGUCCGACGAUCAGAAGGAUCUGAUGGGACAGAUAUCAAUGCACUGGUGCGAUCCCACAACCGAAAGGUGACCGCUGUUGCCGAUGACUUUUGUAAAGUCCAUCUGUUUCAGUAUCCCUGCUCCAAAGCAAACAACAGAGGAUUGAGCAUCA
B13: chr6:52279506:52279615:-|CDS|ENSG00000112118|unk|total|mutant (ssRNA)
RNA: GGGAGUUCUACAGUCCGACGAUCUGAGUGUGGCAUUUUUAAGACAGGACGGAGAUCACUCUGUCCCUCUGUGUGCCUUUUUCCCGGAUGAGGAGAACAAUCCCCUUGAGACAGAAUAUGGCCUUUCUGUCUACAAGGAUCACCCAACAGAGGAUUGAGCAUCA
B14: chr1:17067933:17068034:-|3pUTR|ENSG00000117115|msi1|FALSE|unique (ssRNA)
RNA: GGGAGUUCUACAGUCCGACGAUCACAUAAGGACCCUGGCCUACCCUCCAGCCCAACAGCCAGUUCUGGGUCAGCUGCCAACUUAGGGGUGGUUUGAUUAUCCCAUUGAAAUUCACCAGUGCCUUUGCCAAAGACCCUCUCAUUCAACAGAGGAUUGAGCAUCA

These binders were tested against T1, UNK ZnF1-6 (called full-length) (assay: nsRBNS (natural sequence RNA bind-n-seq); RBNS binding buffer (assumed for nsRBNS): 25 mM Tris pH 7.5, 150 mM KCl, 3 mM MgCl2, 0.01% Triton X-100, 500 ug/ml BSA, 20 U/ml SUPERase-In, 4 C; UNK is unkempt and MSI1 is Musashi-1; names of the RNAs are library labels; protein concentration not given here; high values mean tight binding).

Binder | binding signal [enrichment R]
B1 | 0.695
B2 | 1.88
B3 | 5.33
B4 | 0.785
B5 | 0.372
B6 | 0.765
B7 | 1.72
B8 | 8.52
B9 | 14.2
B10 | 2.41
B11 | 9.28
B12 | 0.381
B13 | 0.393
B14 | 0.896
